Common to all, as to assay: DAPPL (digital affinity profiling via proximity ligation, sequencing); 10 mM Tris-HCl pH 7.5, 50 mM NaCl, 1 mM DTT, 4% glycerol, room temperature, 30 min; GST-TFs on glutathione beads, 16-mer random dsDNA library, 0.1% formaldehyde crosslink after washing; high values mean tight binding
The target of one assay is T1, FLI1 (Homo sapiens, UniProt Q01543 1-452).
T1 sequence: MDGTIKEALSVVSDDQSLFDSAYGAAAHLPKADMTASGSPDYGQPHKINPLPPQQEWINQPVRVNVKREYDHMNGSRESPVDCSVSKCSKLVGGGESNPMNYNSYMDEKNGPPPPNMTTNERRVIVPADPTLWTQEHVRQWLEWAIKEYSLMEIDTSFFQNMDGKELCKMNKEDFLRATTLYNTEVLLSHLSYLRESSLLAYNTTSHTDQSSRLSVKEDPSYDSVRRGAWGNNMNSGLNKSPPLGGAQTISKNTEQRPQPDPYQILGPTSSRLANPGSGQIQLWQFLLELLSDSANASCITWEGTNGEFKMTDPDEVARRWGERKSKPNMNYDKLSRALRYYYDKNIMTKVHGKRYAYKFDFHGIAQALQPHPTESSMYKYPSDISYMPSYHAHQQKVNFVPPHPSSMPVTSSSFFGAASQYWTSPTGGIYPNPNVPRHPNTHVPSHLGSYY
The settings on record: protein: recombinant; tags: N-terminal GST; dsDNA, one strand shown. In a few lines:
(§1)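 Binding signal is given per hexamer as its read frequency for a factor divided by its frequency in the tag-only sample. GST-fused human transcription factors were expressed in yeast, captured on glutathione beads, barcoded with DNA and pooled with that sample, then incubated with 200 nmole of a 16-mer random double-stranded DNA library in Tris/NaCl/DTT/glycerol buffer for 30 min at room temperature. The pools were then washed, crosslinked, proximity-ligated, amplified by PCR and sequenced on an Illumina NextSeq500.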

For the next assay, the target named is T2, ELK1 (Homo sapiens, UniProt P19419 1-428).
T2 sequence: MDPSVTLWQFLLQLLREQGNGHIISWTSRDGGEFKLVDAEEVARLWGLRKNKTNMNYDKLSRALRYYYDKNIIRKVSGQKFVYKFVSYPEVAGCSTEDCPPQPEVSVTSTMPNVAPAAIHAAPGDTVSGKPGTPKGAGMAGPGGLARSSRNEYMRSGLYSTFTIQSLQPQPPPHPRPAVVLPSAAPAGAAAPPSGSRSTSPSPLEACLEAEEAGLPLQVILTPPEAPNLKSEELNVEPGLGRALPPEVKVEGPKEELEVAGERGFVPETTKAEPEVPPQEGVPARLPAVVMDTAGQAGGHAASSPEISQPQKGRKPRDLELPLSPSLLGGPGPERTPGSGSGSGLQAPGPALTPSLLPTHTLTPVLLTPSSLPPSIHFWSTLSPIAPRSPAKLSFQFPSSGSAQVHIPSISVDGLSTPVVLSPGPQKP
The settings on record: protein: recombinant; tags: N-terminal GST; dsDNA, one strand shown. In a few lines:
as §1

The next assay deals with T3, GABPA (Homo sapiens, UniProt Q06546 1-454).
T3 sequence: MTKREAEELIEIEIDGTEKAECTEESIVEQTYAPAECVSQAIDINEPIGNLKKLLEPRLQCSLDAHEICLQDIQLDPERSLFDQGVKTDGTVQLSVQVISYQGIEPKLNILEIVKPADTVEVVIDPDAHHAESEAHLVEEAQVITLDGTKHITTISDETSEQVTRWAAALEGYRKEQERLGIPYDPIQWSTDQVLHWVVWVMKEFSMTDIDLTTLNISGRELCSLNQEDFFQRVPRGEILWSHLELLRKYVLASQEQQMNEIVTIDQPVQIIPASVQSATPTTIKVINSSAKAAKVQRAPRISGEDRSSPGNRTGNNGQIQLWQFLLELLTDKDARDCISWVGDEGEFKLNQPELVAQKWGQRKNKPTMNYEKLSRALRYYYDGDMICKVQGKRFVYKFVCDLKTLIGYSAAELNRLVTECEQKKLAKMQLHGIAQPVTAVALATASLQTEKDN
The settings on record: protein: recombinant; tags: N-terminal GST; dsDNA, one strand shown. In a few lines:
as §1

Another assay has as its target T4, ERG (Homo sapiens, UniProt P11308 1-479).
T4 sequence: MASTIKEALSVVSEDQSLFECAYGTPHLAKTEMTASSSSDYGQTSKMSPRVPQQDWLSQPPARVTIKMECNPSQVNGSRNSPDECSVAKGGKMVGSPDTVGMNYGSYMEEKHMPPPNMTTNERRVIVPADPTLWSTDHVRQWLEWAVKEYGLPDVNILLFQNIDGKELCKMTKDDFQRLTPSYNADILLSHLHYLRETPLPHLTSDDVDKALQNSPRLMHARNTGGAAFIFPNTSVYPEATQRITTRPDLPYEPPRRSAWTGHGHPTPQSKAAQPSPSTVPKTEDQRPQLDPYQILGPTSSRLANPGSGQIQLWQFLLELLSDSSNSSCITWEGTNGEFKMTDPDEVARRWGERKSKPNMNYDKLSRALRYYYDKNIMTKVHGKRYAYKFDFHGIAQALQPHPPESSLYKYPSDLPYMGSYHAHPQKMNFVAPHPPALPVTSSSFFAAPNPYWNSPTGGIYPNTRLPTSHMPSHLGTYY
The settings on record: protein: recombinant; tags: N-terminal GST; dsDNA, one strand shown. In a few lines:
as §1

Another assay has as its target ELF1 (Homo sapiens, UniProt P32519 1-619). As to conditions: protein: recombinant; tags: N-terminal GST; dsDNA, one strand shown. In a few lines: as §1
A further assay concerns the target T5, EHF (Homo sapiens, UniProt Q9NZC4 1-300).
T5 sequence: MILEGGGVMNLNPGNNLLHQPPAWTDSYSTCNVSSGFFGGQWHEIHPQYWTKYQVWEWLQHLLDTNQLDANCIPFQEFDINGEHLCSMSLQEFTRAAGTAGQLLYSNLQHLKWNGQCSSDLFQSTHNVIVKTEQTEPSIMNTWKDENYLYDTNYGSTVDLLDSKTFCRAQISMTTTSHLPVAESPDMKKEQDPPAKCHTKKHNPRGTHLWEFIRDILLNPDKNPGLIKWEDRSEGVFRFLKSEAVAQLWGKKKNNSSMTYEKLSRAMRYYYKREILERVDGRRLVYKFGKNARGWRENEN
The settings on record: protein: recombinant; tags: N-terminal GST; dsDNA, one strand shown. In a few lines: as §1

For the next assay, the target named is SPI1 (Homo sapiens, UniProt P17947 1-270). The settings on record: protein: recombinant; tags: N-terminal GST; dsDNA, one strand shown. In a few lines: as §1
A further assay concerns the target SPIB (Homo sapiens, UniProt Q01892 1-262). The settings on record: protein: recombinant; tags: N-terminal GST; dsDNA, one strand shown. In a few lines: as §1
The target in another assay is T6, ELK3 (Homo sapiens, UniProt P41970 1-407).
T6 sequence: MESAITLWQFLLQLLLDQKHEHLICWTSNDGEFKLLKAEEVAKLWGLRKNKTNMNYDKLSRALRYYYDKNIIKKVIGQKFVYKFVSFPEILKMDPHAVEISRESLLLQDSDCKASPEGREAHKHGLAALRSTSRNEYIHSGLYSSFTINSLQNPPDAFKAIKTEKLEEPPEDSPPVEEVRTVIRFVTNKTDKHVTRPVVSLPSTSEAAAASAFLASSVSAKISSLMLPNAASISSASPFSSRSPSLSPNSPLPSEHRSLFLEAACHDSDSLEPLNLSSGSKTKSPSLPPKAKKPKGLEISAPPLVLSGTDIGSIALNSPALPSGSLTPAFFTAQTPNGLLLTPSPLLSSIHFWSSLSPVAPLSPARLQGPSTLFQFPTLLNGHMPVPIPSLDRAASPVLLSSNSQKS
As to conditions: protein: recombinant; tags: N-terminal GST; dsDNA, one strand shown. In a few lines:
as §1

The target of a further assay is T7, FEV (Homo sapiens, UniProt Q99581 1-238).
T7 sequence: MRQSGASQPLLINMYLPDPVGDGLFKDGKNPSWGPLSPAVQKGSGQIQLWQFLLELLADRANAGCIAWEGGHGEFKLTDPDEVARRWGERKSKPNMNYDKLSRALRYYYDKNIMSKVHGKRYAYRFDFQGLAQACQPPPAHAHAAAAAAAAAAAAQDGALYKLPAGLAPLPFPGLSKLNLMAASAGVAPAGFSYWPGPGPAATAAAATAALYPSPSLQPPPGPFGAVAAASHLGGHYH
The settings on record: protein: recombinant; tags: N-terminal GST; dsDNA, one strand shown. In a few lines: as §1

A further assay deals with ETV5 (Homo sapiens, UniProt P41161 1-510). The settings on record: protein: recombinant; tags: N-terminal GST; dsDNA, one strand shown. In a few lines:
as §1

For the next assay, the target named is HSF1 (Homo sapiens, UniProt Q00613 1-529). The settings on record: protein: recombinant; tags: N-terminal GST; chain copies: 3; dsDNA, one strand shown. In a few lines: as §1
In the next assay the target is ELF4 (Homo sapiens, UniProt Q99607 1-663). As to conditions: protein: recombinant; tags: N-terminal GST; dsDNA, one strand shown. In a few lines:
as §1

The target of the next assay is T8, ELK4 (Homo sapiens, UniProt P28324-2 1-405).
T8 sequence: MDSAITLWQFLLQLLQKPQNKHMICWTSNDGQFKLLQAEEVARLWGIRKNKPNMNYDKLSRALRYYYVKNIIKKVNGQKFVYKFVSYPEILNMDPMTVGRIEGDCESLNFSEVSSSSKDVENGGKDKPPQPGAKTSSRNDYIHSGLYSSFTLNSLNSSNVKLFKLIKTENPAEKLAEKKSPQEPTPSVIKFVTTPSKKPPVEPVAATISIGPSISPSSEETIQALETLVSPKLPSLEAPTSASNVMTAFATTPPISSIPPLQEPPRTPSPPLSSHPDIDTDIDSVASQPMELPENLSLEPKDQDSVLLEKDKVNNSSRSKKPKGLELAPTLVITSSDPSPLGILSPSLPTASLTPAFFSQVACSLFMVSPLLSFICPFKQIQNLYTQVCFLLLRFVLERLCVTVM
As to conditions: protein: recombinant; tags: N-terminal GST; dsDNA, one strand shown. In a few lines:
as §1

The target in the next assay is T9, ETV2 (Homo sapiens, UniProt O00321 1-342).
T9 sequence: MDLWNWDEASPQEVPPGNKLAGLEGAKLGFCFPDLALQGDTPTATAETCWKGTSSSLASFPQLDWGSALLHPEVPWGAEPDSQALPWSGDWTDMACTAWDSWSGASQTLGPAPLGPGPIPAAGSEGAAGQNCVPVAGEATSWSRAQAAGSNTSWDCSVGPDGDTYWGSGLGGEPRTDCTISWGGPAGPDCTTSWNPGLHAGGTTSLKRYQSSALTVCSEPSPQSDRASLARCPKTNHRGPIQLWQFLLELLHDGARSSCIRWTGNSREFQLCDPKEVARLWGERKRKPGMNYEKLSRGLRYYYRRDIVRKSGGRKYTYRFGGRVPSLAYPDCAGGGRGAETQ
The settings on record: protein: recombinant; tags: N-terminal GST; dsDNA, one strand shown. In a few lines:
as §1

The next assay deals with T10, ELF3 (Homo sapiens, UniProt P78545 1-371).
T10 sequence: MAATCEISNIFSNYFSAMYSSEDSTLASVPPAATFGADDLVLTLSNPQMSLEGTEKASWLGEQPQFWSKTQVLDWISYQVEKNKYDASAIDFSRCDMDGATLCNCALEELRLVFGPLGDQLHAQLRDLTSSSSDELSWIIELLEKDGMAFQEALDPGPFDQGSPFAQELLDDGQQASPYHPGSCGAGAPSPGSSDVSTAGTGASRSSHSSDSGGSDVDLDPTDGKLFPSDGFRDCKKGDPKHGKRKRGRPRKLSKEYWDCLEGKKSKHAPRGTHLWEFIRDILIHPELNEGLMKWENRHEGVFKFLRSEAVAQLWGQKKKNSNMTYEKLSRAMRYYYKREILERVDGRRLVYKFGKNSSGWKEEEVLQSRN
The settings on record: protein: recombinant; tags: N-terminal GST; dsDNA, one strand shown. In a few lines:
as §1

The target in the next assay is ETV1 (Homo sapiens, UniProt P50549 1-477). The settings on record: protein: recombinant; tags: N-terminal GST; dsDNA, one strand shown. In a few lines: as §1
Chain of ETV1 (P50549 whole entry): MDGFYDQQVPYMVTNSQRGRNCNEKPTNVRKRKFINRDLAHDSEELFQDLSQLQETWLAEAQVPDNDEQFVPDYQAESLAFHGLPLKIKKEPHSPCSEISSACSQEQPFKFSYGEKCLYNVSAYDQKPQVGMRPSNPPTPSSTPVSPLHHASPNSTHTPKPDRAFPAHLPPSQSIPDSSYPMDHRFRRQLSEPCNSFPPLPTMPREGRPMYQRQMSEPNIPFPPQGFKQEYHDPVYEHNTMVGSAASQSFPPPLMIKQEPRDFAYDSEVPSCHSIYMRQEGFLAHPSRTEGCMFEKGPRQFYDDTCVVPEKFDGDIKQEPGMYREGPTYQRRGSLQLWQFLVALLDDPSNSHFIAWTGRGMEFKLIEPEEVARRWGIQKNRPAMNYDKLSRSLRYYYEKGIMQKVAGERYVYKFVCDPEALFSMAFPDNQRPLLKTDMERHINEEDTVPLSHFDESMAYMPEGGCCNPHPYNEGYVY

Chain of HSF1 (Q00613 whole entry): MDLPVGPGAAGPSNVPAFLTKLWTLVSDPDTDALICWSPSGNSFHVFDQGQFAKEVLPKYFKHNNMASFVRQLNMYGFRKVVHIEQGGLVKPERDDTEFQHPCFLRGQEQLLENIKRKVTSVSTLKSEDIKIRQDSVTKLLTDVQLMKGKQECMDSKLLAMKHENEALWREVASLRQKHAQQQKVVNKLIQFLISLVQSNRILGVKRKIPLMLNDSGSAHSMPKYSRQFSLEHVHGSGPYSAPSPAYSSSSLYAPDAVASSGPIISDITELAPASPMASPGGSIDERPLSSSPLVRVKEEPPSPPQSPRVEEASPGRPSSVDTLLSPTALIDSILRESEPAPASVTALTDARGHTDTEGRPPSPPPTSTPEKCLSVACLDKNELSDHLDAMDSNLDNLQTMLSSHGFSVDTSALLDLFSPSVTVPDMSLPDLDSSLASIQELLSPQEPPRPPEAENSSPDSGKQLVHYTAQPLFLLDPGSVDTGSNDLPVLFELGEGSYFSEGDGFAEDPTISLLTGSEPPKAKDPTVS
Chain of ETV5 (P41161 whole entry): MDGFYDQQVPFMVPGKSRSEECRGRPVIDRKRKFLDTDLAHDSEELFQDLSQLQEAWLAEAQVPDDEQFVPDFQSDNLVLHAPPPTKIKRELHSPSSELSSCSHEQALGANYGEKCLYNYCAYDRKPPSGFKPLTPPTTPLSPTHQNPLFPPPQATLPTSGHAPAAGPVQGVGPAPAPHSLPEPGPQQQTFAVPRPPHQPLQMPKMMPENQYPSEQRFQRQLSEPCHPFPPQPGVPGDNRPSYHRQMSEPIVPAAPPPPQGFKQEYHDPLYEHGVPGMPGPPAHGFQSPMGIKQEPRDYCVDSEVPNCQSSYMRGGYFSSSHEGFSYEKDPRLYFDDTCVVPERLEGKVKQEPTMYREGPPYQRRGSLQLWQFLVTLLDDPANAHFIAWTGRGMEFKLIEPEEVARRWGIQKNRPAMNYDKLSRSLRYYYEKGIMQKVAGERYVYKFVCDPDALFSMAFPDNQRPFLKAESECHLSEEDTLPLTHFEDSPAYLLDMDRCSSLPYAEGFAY
Chain of ELF4 (Q99607 whole entry): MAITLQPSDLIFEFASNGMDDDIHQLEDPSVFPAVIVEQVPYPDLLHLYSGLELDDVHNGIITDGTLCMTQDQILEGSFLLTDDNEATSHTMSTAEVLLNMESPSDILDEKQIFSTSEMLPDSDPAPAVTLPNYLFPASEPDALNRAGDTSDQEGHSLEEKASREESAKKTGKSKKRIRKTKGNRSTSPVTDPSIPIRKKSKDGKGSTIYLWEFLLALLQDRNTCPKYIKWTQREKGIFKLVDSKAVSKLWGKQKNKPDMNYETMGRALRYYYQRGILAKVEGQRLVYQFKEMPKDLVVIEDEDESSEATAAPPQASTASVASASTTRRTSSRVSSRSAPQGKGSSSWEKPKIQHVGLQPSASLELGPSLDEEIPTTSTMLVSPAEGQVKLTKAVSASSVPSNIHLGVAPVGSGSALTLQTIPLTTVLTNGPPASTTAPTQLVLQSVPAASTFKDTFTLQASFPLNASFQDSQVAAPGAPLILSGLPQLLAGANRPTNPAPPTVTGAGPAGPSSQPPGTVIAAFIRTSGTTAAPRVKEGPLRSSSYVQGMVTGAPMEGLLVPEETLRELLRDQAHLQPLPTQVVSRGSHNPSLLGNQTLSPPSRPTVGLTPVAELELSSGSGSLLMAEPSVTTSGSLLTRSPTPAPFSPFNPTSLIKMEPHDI
Chain of ELF1 (P32519 whole entry): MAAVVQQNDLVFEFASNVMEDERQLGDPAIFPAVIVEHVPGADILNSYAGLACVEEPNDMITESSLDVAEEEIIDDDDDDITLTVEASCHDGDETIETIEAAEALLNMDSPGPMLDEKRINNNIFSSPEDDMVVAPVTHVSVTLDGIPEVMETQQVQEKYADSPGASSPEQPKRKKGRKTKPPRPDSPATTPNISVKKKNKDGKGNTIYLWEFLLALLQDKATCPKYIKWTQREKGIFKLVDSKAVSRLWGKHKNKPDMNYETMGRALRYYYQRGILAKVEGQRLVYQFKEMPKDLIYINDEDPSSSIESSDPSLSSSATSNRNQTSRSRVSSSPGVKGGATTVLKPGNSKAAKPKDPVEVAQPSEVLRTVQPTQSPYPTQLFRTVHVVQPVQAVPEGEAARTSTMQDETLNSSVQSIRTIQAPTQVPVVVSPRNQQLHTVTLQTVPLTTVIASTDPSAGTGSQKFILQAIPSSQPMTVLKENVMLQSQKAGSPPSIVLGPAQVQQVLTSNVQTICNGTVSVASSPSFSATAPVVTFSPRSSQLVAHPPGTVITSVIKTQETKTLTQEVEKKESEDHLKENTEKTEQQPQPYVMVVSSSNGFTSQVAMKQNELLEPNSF
Chain of SPIB (Q01892 whole entry): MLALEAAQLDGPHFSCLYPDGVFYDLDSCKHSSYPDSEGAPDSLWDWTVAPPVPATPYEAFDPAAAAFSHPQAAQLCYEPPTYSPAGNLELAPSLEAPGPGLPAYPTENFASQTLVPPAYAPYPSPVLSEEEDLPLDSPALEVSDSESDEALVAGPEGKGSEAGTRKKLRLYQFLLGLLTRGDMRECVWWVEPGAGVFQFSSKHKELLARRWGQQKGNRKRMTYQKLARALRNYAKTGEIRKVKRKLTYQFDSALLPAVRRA

For the sequence ACGCCC, the binding signal is 1.22 fold enrichment (6-mer frequency, TF over GST control) in the assay with FLI1; 1.21 fold enrichment (6-mer frequency, TF over GST control) with ELK1; 1.25 fold enrichment (6-mer frequency, TF over GST control) with GABPA; 1.11 fold enrichment (6-mer frequency, TF over GST control) with ERG; 1.21 fold enrichment (6-mer frequency, TF over GST control) with ELF1; 1.18 fold enrichment (6-mer frequency, TF over GST control) with EHF. The binding signal with SPI1 was 1.11 fold enrichment (6-mer frequency, TF over GST control); in the assay with SPIB, 1.14 fold enrichment (6-mer frequency, TF over GST control); with ELK3 it was 1.11 fold enrichment (6-mer frequency, TF over GST control); in the assay with FEV it was 1.12 fold enrichment (6-mer frequency, TF over GST control); with ETV5 it was 1.16 fold enrichment (6-mer frequency, TF over GST control); in the assay with HSF1 it was 1 fold enrichment (6-mer frequency, TF over GST control). In addition, the binding signal in the assay with ELF4 is 1.2 fold enrichment (6-mer frequency, TF over GST control); with ELK4, 1.18 fold enrichment (6-mer frequency, TF over GST control); with ETV2, 1.05 fold enrichment (6-mer frequency, TF over GST control); with ELF3 it was 1.06 fold enrichment (6-mer frequency, TF over GST control); in the assay with ETV1, 1.16 fold enrichment (6-mer frequency, TF over GST control).
